Screening results: PubChem, National Center for Advancing Translational Sciences (NCATS)
Sampled rows, rich in hits. Any-hit rate of the full collection: about 1.7%.
IkB sig inh: inhibitors of IkB signaling in ABC-DLBCL cells. Potency, µM (titrated, usually from 57.1 µM), for inactives: top-dose IkBa stabilization activation. 0.04% of 110,000 active. AID 445. ABC-DLBCL IkBa-CBG/CBR dual luciferase ratio, 4 h; response scale: scaled: untreated 0%, proteasome inhibitor 100%; active means well fitted curve in the direction sought with a large enough effect in the signal ratio, not every such curve was filed as active; inconclusive means small, poorly fitted or top-dose-only effect, or a change in a side signal; the % refers to the signal ratio;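 further: the direction sought is a rising ratio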
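In this assay, an IκBα–CBG68 fusion accumulates when IKK-driven degradation is blocked; native CBR normalizes for cell number. OCI-Ly3 cells were treated 4 h with compound and doxycycline, then green and red light read after Chroma-Glo addition.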
p53ts 32C tox: kills p53ts cells at the permissive temperature. AID 924. 0.93% of 130,000 active. Potency, µM (highest dose often 46.1 µM), inactives show at the top dose activity change, negative = cytotoxicity, most hits filed as cytotoxic. H1299-p53A138V at 32C, ATP luminescence viability, 24 h;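 further: 0% = DMSO and -100% = full killing by reference compound; nearly all actives have a fitted effect of over 55% in size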
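Cells: H1299 p53ts (A138V), 600/well, pre-incubated 16–30 h at 37C. Cpd up to 46 uM, 24 h, 32C. Readout: ATPlite luminescence, 20 min RT. Normalization: DMSO vs tamoxifen 100 uM. AC50 by Hill equation.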
p53ts 39C kill: cytotoxicity in p53ts cells at nonpermissive temperature | Potency, µM (series often up to 46.1 µM), without a hit: top-dose activity change, negative = cell killing, actives largely listed as cytotoxic | 1.5% of 130,000 active | H1299-p53A138V viability at 39C, ATP luminescence, 24 h; further: on the % scale 0 is the no-effect control and ±100 the full control effect; nearly all actives have a fitted effect of over 55% in size
Peg3 imprint: inducers of genomic imprint erasure in mouse ES cells | mouse ES Peg3-LacZ reporter, beta-gal luminescence, 40 h | Potency, µM (highest dose often 60.7 µM), for inactives: at the highest dose activity change, positive = activation, actives largely listed as activators | 0.02% of 110,000 active | AID 1948
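Gelatin-coated wells received 300 freshly trypsinized female ES cells with a Peg3LacZ-Neo reporter on the maternal allele, then incubated 40 hours at 37C. BetaGlo was added for 5 minutes at room temperature before a single luminescence read.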
The depositor's hits bear a star; u = inconclusive; x = no result shown; [ ] = remark or other dose. Unless noted, the call rests on the fitted dose curve; in most records, active means well fitted curve in the direction sought with a large enough effect; inconclusive means small, poorly fitted or top-dose-only effect, or another doubt; inactive means no such curve, though single readings can be large; an effect the other way counts as inactive or inconclusive. Potency means the concentration at half of the fitted maximal effect.

SMILES	IkB sig inh	p53ts 32C tox	p53ts 39C kill	Peg3 imprint
CCOc1ccc(-c2[nH]ncc2Oc2cccc(OC)c2)c(O)c1	6%	-23%	16µM*	-22%
N[C@H](CS(=O)O)C(=O)O	2%	x	x	x
CSC(=[SH+])N=N/C(=C1/C=CC=CN1)c1ccccn1.[Cu][Br]	x	x	x	-65%[10.9 µM]
CCc1cccc(NC(=O)c2ccc3c(=O)n4nc(Nc5ccccc5OC)sc4nc3c2)c1	0%	3.2µM*	5µM*	-18%[10.9 µM]
Nc1ccc(-c2cnc(-c3ccc(N)cc3)nc2)cc1	u	10µM*	10µM*	-25%
CN(C)c1ncc2nc(-c3ccc(Cl)cc3)c(=O)n(Cc3cccs3)c2n1	-1%[11.4 µM]	-4%	-12%	-4%
Cc1cc(C)n(-c2ccc(C(=O)Nc3ccc4c(c3)OCCO4)cc2)n1	u	u	u	-14%
Cc1ccc(Cc2cn3cc(-c4ccc(F)cc4)nc3s2)cc1	2%	u	7.9µM*	-14%[10.9 µM]
Cc1cc(C(=O)Nc2sc3c(c2C#N)CCCC3)no1	0%	6.3µM*	13µM*	-53%
CCCCCOc1ccccc1CN1C(=O)C(=O)c2cc(C)ccc21	0%	1%	13µM*	17%[10.9 µM]
CCCCCCCCCCCCCCCCCCOC[C@@H](COP(=O)([O-])OCC[N+](C)(C)C)OC	-2%	2%	15%	x
O=C1C(c2ccncc2)=C(O)c2ccccc21	u	3.2µM*	6.3µM*	u
Cc1cccc(C(=O)N2c3ncnn3C3(CCCCC3)[C@@H]3CCCC[C@@H]32)c1	-1%	-4%	13µM*	-9%[10.9 µM]
CCCn1c(/C=C/c2ccccc2)nc2ccccc21	-1%	13µM*	10µM*	-28%[10.9 µM]
O=C(Nc1cccc(Cl)c1)N1CC2CCCN2c2ccccc21 (configuration not stated)	2%	0%	10µM*	6%[10.9 µM]
COc1ccc(CC(=O)Nc2cccc(-c3nnc(-c4ccc(C)cc4)o3)c2)cc1OC	u	u	-9%	-17%
CCCn1c(-c2ccc(F)cc2)nc2c(NCCN(C(C)C)C(C)C)nc(C)nc21	x	-2%	-1%	-13%
CC1=C2[C@H](/C=C(\C)C(=O)O)CC[C@@H](C)[C@H]2CC1	0%	8%[1.84 µM]	-14%	-7%
C=C(CO)[C@H]1Cc2c(ccc3c2O[C@H]2COc4cc(OC)c(OC)cc4[C@@H]2C3=O)O1	9%[11.4 µM]	x	x	x
C[C@@]12C[C@H](O)[C@@H]3[C@H](CCC4=CC(=O)CC[C@]43C)[C@H]1CC[C@@H]2c1csc(-c2ccccc2)n1	3%[11.4 µM]	5%[9.22 µM]	-8%[9.22 µM]	x
C[C@H]1[C@H](C)CC[C@]2(C(=O)O)CC[C@]3(C)C(=CC[C@@H]4[C@]5(C)C[C@H](O)[C@@H](O)[C@@](C)(CO)[C@@H]5[C@H](O)C[C@@]43C)[C@H]12	0%[11.4 µM]	9%[9.22 µM]	5%[9.22 µM]	x
Cn1nnnc1SCc1ccc(C(=O)Nc2nccs2)cc1	-1%	u	5µM*	-40%
CCN1CCN(c2cc(C)c3cc(NC(=O)c4cc(Br)ccc4Cl)ccc3n2)CC1	u	u	13µM*	-10%[10.9 µM]
COc1ccc(-c2nc3cnc(N4CCNCC4)nc3n(Cc3cccs3)c2=O)cc1	0%[11.4 µM]	u	u	-50%
Cc1c(C)c2c(c(C)c1O)CCC(C)(COc1ccc(CC3SC(=O)NC3=O)cc1)O2 (configuration not stated)	x	x	x	-7%
SMILES	IkB sig inh	p53ts 32C tox	p53ts 39C kill	Peg3 imprint
CNC(=O)[C@@H]1O[C@@H](n2cnc3c(NCc4cccc(I)c4)ncnc32)[C@H](O)[C@@H]1O	u	6%	-18%	x
O=C(O)C(S)[C@@H](S)C(=O)O (some centres not stated)	x	0%	8%	-4%
O=C(O)CCC(=O)c1ccc2c(c1)OCCCO2	4%	0%	-9%	-8%
O=C(NC1=NCCS1)C1COc2ccccc2O1 (configuration not stated)	u	13µM*	13µM*	-90%
COC(=O)c1ccc(C(NC(=O)OCc2ccccc2)/C(F)=C/[C@@H](C)C(=O)NCc2ccc(-c3ccccc3)cc2)cc1 (some centres not stated)	x	-2%	-3%	-14%
c1ccc(-c2nnc3sc(-c4ccncc4)nn23)cc1	-3%	8%	4%	-11%
C=C1CC[C@@H]2O[C@]2(C)CC[C@@H]2[C@H]1CC2(C)C	0%[11.4 µM]	x	x	x
Cc1ccc(-c2nc3cc(N)ccc3o2)cc1	6%	4µM*	4µM*	-79%
COc1ccc(C(=O)N2CCC3(CCN(C)CC3)CC2)cc1	1%[11.4 µM]	-7%	3%	x
O=C(Nc1nc2ccc(F)cc2s1)c1nc(S(=O)(=O)Cc2ccccc2F)ncc1Cl	-3%	10µM*	5µM*	-67%[10.9 µM]
CCOc1ccccc1CN1CCc2nc(N3CCN(c4ccccc4F)CC3)ncc2C1	u	-8%	-8%	-17%[10.9 µM]
COc1ccc(/C=C/C(=O)c2ccc(C)s2)cc1	x	32µM*	21%	-5%
COc1ccc(OCc2ccc(C(=O)N3CCOCC3)cc2)cc1	x	-19%	9%	x
CN1CCC2(CC1)CCN(C(=O)c1cc(C(F)(F)F)cc(C(F)(F)F)c1)CC2	1%[11.4 µM]	-4%	7%	x
Oc1ccc(Nc2nc(-c3ccc(Cl)cc3)nc3ccccc23)cc1	u	u	16µM*	8%[10.9 µM]
CCCCCCn1c(CN2CCN(CCO)CC2)nc2c1c(=O)n(C)c(=O)n2C	0%	2.5µM*	3.2µM*	-82%
O=C(Nc1ccc2c(c1)OCCO2)NC1CCCCC1	u	7.9µM*	10µM*	-61%
Cc1ccccc1C(=O)Nc1cccc(N)c1	5%	-1%	2%	-19%
CCCCCn1c(=N)n(CC(O)COc2ccccc2OC)c2ccccc21 (configuration not stated)	u	u	20µM*	5%
O=C(CSc1nnc2[nH]c(=O)cc(-c3ccccc3)n12)Nc1ccccc1C(F)(F)F	2%	u	u	-9%[10.9 µM]
COCCn1c(=O)c(CCc2ccccc2)nc2cnc(N(C)C)nc21	-4%[11.4 µM]	-16%	-16%	-7%
CCCCC[C@H](CC(=O)NO)C(=O)N[C@@H](C(=O)N1CCC[C@H]1CO)C(C)C	6%	14%	9%	x
O=C(CCc1ccccc1)Nc1ccc(NC(=O)c2ccco2)cc1	-1%	3%	-8%	-7%
O=S(=O)(NCCNC/C=C\c1ccc(Br)cc1)c1cccc2cnccc12	-4%	u	16µM*	x
Cn1cnc2cc(NC(=O)c3ccco3)ccc21	6%	16µM*	7.9µM*	-30%
SMILES	IkB sig inh	p53ts 32C tox	p53ts 39C kill	Peg3 imprint
CCCOC(=O)Nc1ccc(N2CCCCC2)cc1	1%	13µM*	16µM*	-44%
C=CCSc1nc2ccccc2n1S(=O)(=O)c1ccc(C)cc1	x	5%	8%	x
C[C@@H](C(=O)O)c1ccc(N2Cc3ccccc3C2=O)cc1	u	10µM*	5µM*	-82%[16.8 µM]
O=C1C(Cl)=C(NC2CCc3ccccc32)C(=O)c2ncccc21 (configuration not stated)	x	2.5µM*	6.3µM*	-86%
Cc1cccc(N/C=C/C(=O)c2cccs2)c1C	x	x	10µM*	x
N=c1n(CCN2CCCCC2)c2ccccc2n1CC(O)COc1ccc(Cl)cc1Cl (configuration not stated)	u	22µM*	3.2µM*	-15%[10.9 µM]
C/C=C1/C2C=C(C)CC1(N)c1ccc(=O)[nH]c1C2 (configuration not stated)	x	x	x	-9%
